HPGD inh = qHTS Assay for Inhibitors of HPGD (15-Hydroxyprostaglandin Dehydrogenase); purified HPGD, NADH fluorescence kinetic, PGE2 substrate; Potency, µM, inactives show at the top dose activity change, negative = inhibition, most hits filed as inhibitors; 4.3% of 150,000 active; AID 894, 2007; active means well fitted inhibition curve with a large enough effect, not every such curve was filed as active; inconclusive means small, poorly fitted or top-dose-only effect, or another doubt; inactive means no such curve, though single readings can be large or run the other way; further: potency means the concentration at half of the fitted maximal effect; on the % scale 0 is the no-effect control and ±100 the full control effect
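20 nM HPGD preincubated 15 min at room temperature with compound in 50 mM Tris-HCl pH 8, 0.01% Tween 20. Started with 1 mM NAD+ and 30 uM prostaglandin E2; NADH fluorescence (360/450 nm) read 5 times over 30-s intervals, last minus first.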
HTT ATP protect = qHTS Multiplex Assay to Identify Dual Action Probes in a Cell Model of Huntington: Cytoprotection (ATP) | PC12 HTT-Q103 induced, cytoprotection, ATP luminescence, 40 h | Potency, µM (titrated, usually from 56.4 µM), for inactives: cytoprotection (ATP increase), actives largely listed as activators | 0.14% of 230,000 active | AID 1471, 2008; further: potency means the concentration at half of the fitted maximal effect; % of control where 0% means no effect; nearly all actives have a fitted effect of over 45% in size
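Huntington model: PC12 line, ecdysone-inducible HTTQ103 exon1–GFP, tebufenozide 100 nM. Test articles in a dose series. Endpoint luminescence from cellular ATP.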
IMPase cell inh = qHTS Assay for Identifying the Cell-Membrane Permeable IMPase Inhibitors. CHO-M1 cells, IP1 accumulation, HTRF TR-FRET ratio. AID 901, 2007. inhibition (IP1 accumulation), % at 46.1 µM. 120,000 tested, under 10 active. Inositol monophosphatase 1 (Rattus norvegicus), P97697; active means well fitted curve in the direction sought with a large enough effect in the signal ratio, not every such curve was filed as active; inconclusive means small, poorly fitted or top-dose-only effect, or a change in a side signal; inactive means no such curve, though single readings can be large or run the other way; the % refers to the signal ratio;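 further: cells stimulated with carbachol in lithium chloride buffer; plate controls were DMSO basal wells for no effect and reference inhibitor wells for full effect; higher means more IMPase inhibition seen as more IP1 and lower FRET ratio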
Target sequence (P97697 whole entry, looked up): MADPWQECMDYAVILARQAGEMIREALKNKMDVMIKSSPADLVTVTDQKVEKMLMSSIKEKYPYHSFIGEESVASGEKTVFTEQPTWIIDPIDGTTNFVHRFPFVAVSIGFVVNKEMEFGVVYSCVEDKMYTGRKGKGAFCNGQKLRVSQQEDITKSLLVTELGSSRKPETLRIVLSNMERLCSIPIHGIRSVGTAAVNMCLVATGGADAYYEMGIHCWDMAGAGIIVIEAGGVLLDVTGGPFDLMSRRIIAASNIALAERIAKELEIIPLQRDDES
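Seeded CHO-M1 cells were dosed with compound at up to 46 uM, stimulated with carbachol for 30 min, then lysed in IP-One detection reagents. Higher IP1 lowers the TR-FRET signal.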
HttQ103 aggreg = qHTS Multiplex Assay to Identify Dual Action Probes in a Cell Model of Huntington: Aggregate Formation (GFP). PC12 HttQ103-GFP aggregates, Acumen cytometry, 40 h. Potency, µM (highest dose often 46.1 µM), for the others: at the highest dose activity change, negative = inhibition, most hits filed as inhibitors. 1.1% of 220,000 active; further: potency means the concentration at half of the fitted maximal effect; on the % scale 0 is the no-effect control and ±100 the full control effect; nearly all actives have a fitted effect of over 60% in size
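Multiplexed with ATP-based cell death, this channel scores GFP aggregates in PC12 cells expressing inducible HTTex1-Q103-GFP. Induction used 100 nM tebufenozide; compounds were tested in concentration series.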
IMPase Li cell = qHTS Assay for Identifying the Cell-Membrane Permeable IMPase Inhibitors: Potentiation with Lithium | CHO-M1 cells, IP1 TR-FRET (IP-One), carbachol + lithium | Potency, µM (highest dose often 59.4 µM), inactives show at the top dose activity, negative = IMPase inhibition, hits mostly inhibitors | 0.35% of 210,000 active | AID 1457, 2008;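 further: IP1 builds up when IMPase is blocked and the TR-FRET signal falls; potency means the concentration at half of the fitted maximal effect; plate controls were basal vehicle for no effect and high inhibitor control for full effect; nearly all actives have a fitted effect of over 50% in size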
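Concentration–response in CHO-M1 cells, lithium-potentiated; 30 min at 37C. IP1 detected by competitive TR-FRET after 10 min lysis at RT. Hill-fitted AC50.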
ALDH1A1 block = qHTS Assay for Inhibitors of Aldehyde Dehydrogenase 1 (ALDH1A1). 7.3% of 220,000 active. AID 1030, 2008. Aldehyde dehydrogenase 1A1 (Homo sapiens), P00352. Purified ALDH1A1, NADH fluorescence, propionaldehyde substrate. Potency, µM (highest dose often 75.3 µM), for the others: at the top dose activity, negative = inhibition, usual class: inhibitors; active means well fitted inhibition curve with a large enough effect, not every such curve was filed as active; inconclusive means small, poorly fitted or top-dose-only effect, or another doubt; inactive means no such curve, though single readings can be large or run the other way;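 further: potency means the concentration at half of the fitted maximal effect; plate controls were no enzyme wells and a reference inhibitor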
Target sequence (P00352 whole entry, looked up): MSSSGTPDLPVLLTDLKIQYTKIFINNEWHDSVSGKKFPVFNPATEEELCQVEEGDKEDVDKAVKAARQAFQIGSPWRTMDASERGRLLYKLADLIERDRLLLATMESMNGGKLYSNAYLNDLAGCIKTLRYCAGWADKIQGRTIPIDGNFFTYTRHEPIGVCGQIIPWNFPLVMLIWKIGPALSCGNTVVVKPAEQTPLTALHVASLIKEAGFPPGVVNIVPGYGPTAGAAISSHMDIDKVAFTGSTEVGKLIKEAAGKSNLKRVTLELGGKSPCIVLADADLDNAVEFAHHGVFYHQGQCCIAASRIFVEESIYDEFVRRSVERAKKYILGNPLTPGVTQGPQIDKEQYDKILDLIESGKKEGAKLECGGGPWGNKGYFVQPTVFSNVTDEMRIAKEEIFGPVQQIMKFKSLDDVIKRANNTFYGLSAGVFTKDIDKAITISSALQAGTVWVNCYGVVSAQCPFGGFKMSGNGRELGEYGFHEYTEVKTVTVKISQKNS
* marks the source's active call; other numbers are inactive results; ? = inconclusive; nt = no result given; [ ] = another dose, or the depositor's remark. This is a sample that favours compounds with a hit; in the whole collection about 9.4% have one here. Unless noted, the call rests on the fitted dose curve; in most records, active means well fitted curve in the direction sought with a large enough effect; inconclusive means small, poorly fitted or top-dose-only effect, or another doubt; inactive means no such curve, though single readings can be large; an effect the other way counts as inactive or inconclusive.

SMILES	HPGD inh	HTT ATP protect	IMPase cell inh	HttQ103 aggreg	IMPase Li cell	ALDH1A1 block
CC(C)[C@H](NC(=O)c1ccccc1)C(=O)OCC(=O)c1ccc2c(c1)NC(=O)CO2	-24.1%	6.0%	-4.5	4.5%	25.8%[38.3 µM]	1.12µM*
Cn1c(=O)cc(OCCCC(=O)N2CCCCC2)c2ccccc21	7.08µM*	37.3%[1.9 µM]	9.8	19.6%	7.6%	-4.5%
COCCn1c(C(=O)N2CCCC2)cc2c1C[C@H]1CN(C(=O)c3ccccc3)[C@@](Cc3ccccc3)(C(=O)OC)[C@@H]21	-0.2%	8.6%	nt	nt	10.3%	-4.2%
CCNc1c([N+](=O)[O-])c(=O)n(CC)c2ccccc12	nt	-7.2%[10 µM]	nt	5.2%[9.22 µM]	nt	nt
CC(=NCc1cccc(Cl)c1)c1nc(-c2ccco2)oc1O	-15.4%	nt	nt	?	10.3%	17.8µM*
COc1ccc(-c2cc(C(F)(F)F)c(C#N)c(SCC(=O)Nc3ccc(F)cc3)n2)cc1	nt	nt	7.2	nt	nt	nt
CCCCNC(=O)c1onc(CSc2ccccc2)c1C(=O)O	-18.8%	-10.4%	-8.8	12.9%	-2.4%[38.3 µM]	-3.8%
CCCCN1CCC[C@@H]1CNC(=O)c1cc(C#N)c2ccccc2c1OC	-21.1%	18.7%	13.2	nt	40.4%	?
CCCCCCNc1nc(NCc2ccco2)nc(OCC)n1	-19.1%	-59.0%	-1.2	10µM*	42.7%[38.3 µM]	-3.1%
Brc1cc2c(cc1Br)OCCOCCOCCOCCO2	nt	-34.9%	nt	-6.9%	3.9%	-8.9%
CC(C)Cn1c(=O)c(-[n+]2ccccc2)c([O-])c2ccccc21	nt	25.9%	nt	-2.1%	-7.5%	2.82µM*
CCCOc1ccc(C(=O)Nc2ccc3oc(-c4ccncc4)nc3c2)cc1	nt	nt	-11.8	nt	nt	nt
CCOc1ccc(C(=O)NC(=S)Nc2ccccc2OC)cc1[N+](=O)[O-]	-9.2%	-16.9%[0.074 µM]	nt	-0.5%	14.1%	8.91µM*
CC1=CC=CN2C1=NC(=O)CC2(C)C(=O)N(CC(=O)NC1CCCC1)c1cc(C)cc(C)c1 (configuration not stated)	nt	-6.2%	nt	-4.2%	-14.3%	?
O=C(Nc1ccc(NC(=O)c2ccc(Br)cc2)c(Cl)c1)c1ccc(Br)cc1	nt	nt	-11.5	nt	nt	nt
CC1CN(Cc2csc(-c3ccc(Cl)cc3)n2)CC(C)O1 (configuration not stated)	nt	-34.3%	nt	-29.4%	8.6%	15.8µM*
CCCCc1cc2c(cn1)C(=O)C(C)(OC(C)=O)C(=O)C2 (configuration not stated)	-3.5%	-25.4%[10 µM]	nt	nt	11.4%	1.26µM*
CCCCS(=O)(=O)N1CCc2nc(COc3ccccc3)c3c(c2C1)CO[C@@H](C)C3	-5.1%	?	nt	nt	5.1%	2.4%[13.5 µM]
CNC(=O)[C@H](C)/C=C/C(NC(=O)OCc1ccccc1)c1ccc(C(=O)OC)cc1 (some centres not stated)	-5.0%	7.1%	nt	nt	6.5%	?
O=C(O)COc1c(Cl)cc(/C=C2\NC(=O)NC2=O)cc1Br	nt	6.2%[10 µM]	nt	10.3%[9.22 µM]	19.5%	17.8µM*
CCc1nn2c(=O)cc(COc3ccc(/C=C4\C(=N)N5N=C(C)SC5=NC4=O)cc3)nc2s1	nt	-39.7%	nt	15.7%	-7.9%	8.91µM*
Cc1cc(C)nc(-n2ncc3c2CC(c2ccccc2)CC3=O)n1 (configuration not stated)	28.2µM*	14.7%[10 µM]	nt	-0.6%	-2.0%	-23.4%
COc1ccc(OC)c(C(=O)CN2CCN(S(=O)(=O)c3ccc(Br)cc3)CC2)c1	-29.5%	-10.6%	-0.1	?	29.8%[38.3 µM]	1.58µM*
O=C(O)CCC(=O)OC[C@@H](NC(=O)C(Cl)Cl)C(O)c1ccc([N+](=O)[O-])cc1 (some centres not stated)	-1.5%	?	nt	nt	6.8%	-13.9%
CC12C=C(/C=C/c3ccccc3)C(C)(C1)C(c1ccccc1)CC2=O (configuration not stated)	nt	6.2%[10 µM]	nt	nt	nt	-7.5%[13.5 µM]
SMILES	HPGD inh	HTT ATP protect	IMPase cell inh	HttQ103 aggreg	IMPase Li cell	ALDH1A1 block
O=c1nc(N/N=C/c2ccccn2)cn[nH]1	nt	-151.5%	nt	8.91µM*	13.9%	-4.7%
O=C(N/N=C1/C(=O)c2cccc3cccc1c23)c1ccc(Cl)cc1	28.2µM*	-50.8%	-1.3	?	47.0%[38.3 µM]	?
CCC1=C2CC[C@H]3C(=O)NC(=O)[C@H]3[C@H]2[C@@]2(C)C(=NCCOC)OC(=O)N2C1=O	-1.4%	-6.6%	nt	nt	-4.1%	-4.0%
Cc1cc(C)cc(N(CCC(=O)Nc2nnc(C3CC3)s2)S(=O)(=O)c2ccc(Cl)cc2)c1	-10.3%	-53.3%[10 µM]	nt	-4.1%	4.5%	8.7%
Cc1cc(-c2ccc(N=Nc3cc(S(=O)(=O)O)c4ccccc4c3N)c(C)c2)ccc1N=Nc1cc(S(=O)(=O)O)c2ccccc2c1N	?	-79.8%	nt	nt	-1.5%	?
Cc1cc(-c2n[nH]c(=S)n2/N=C/c2ccc(C)o2)n[nH]1	nt	-2.6%[10 µM]	nt	8.3%[9.22 µM]	nt	nt
CC(C)CN1C(=O)c2ccc(C(=O)Nc3ccncc3)cc2C1=O	-3.1%	1.3%	7.7	11.8%[9.22 µM]	3.5%[38.3 µM]	0.631µM*
O=C(/C=C/c1ccc([N+](=O)[O-])cc1)N(c1ccccn1)C1CCCCC1	nt	-39.7%	nt	-6.8%	18.3%	12.6µM*
CC1(C)Cc2c(sc3c2C2=NCCN2C=N3)CS1	-12.9%	17.9%[10 µM]	5.7	3.9%	17.0%[38.3 µM]	-0.6%
Cc1cc(NC(=O)CCOc2ccc(F)cc2)no1	nt	-13.4%[10 µM]	nt	17.6%[9.22 µM]	nt	0.708µM*
Cc1ccc(N2C(=O)c3oc4cc(C)c(C)cc4c(=O)c3C2c2cccc(O)c2)nc1 (configuration not stated)	nt	nt	-0.7	nt	nt	nt
CC1CCc2c(sc(NC(=O)Cn3nc(C(F)(F)F)c4c3CCCCC4)c2C#N)C1 (configuration not stated)	35.5µM*	-27.8%	6.0	-7.1%	1.7%[38.3 µM]	25.1µM*
C#CCCCCCCCCCCCC(O)CC(O)COC(C)=O (configuration not stated)	-23.6%	-0.3%	nt	nt	26.4%	14.1µM*
COc1ccc(-c2coc3cc(O[C@@H]4O[C@@H](CO)[C@@H](O)[C@@H](O)[C@H]4O)cc(O)c3c2=O)cc1	nt	-22.9%	nt	nt	nt	nt
O=C(Nc1ccc(-c2cn3ccccc3n2)cc1)c1ccc(Cl)cc1	?	-99.2%[10 µM]	-7.1	2.82µM*	-14.4%[38.3 µM]	?
CSC1=Nc2sc3c(c2C2=NCCN12)CCCC3	nt	-8.7%	27.1	29.3%	nt	14.1µM*
Cc1ccc(C2=NN(C(=O)CCl)C(c3cccs3)C2)o1 (configuration not stated)	nt	-25.0%[10 µM]	-2.6	?	nt	1.26µM*
CSc1nc(/C=C2\C=Nc3ccccc32)c(O)n1C	35.5µM*	3.0%[10 µM]	nt	13.4%	8.7%	-4.6%
CCN(CC)S(=O)(=O)c1ccc2c(c1)nc(SCn1nnc3ccccc3c1=O)n2CC	-15.9%	-25.2%	-7.6	0.1%	6.8%[38.3 µM]	10µM*

Source: PubChem BioAssay (National Center for Advancing Translational Sciences (NCATS))
